# According to ChEMBL document CHEMBL4808148, “HDAC6 screening dataset using tau-based substrate in an enzymatic assay yields selective inhibitors and activators” (2021):
# Where “and” joins values, the source holds several entries; their conditions need not be identical. Equal entries are not always repeated. Out of some 5,600 compounds screened, about 150 (2.7%) showed an effect of 50% or more. This is one part of a sample in which strong results are shown more often than they occur. Positions of bridges follow the written chain, without caps; N, C: chain ends. Non-standard residues stand in square brackets, D forms with d. Residues, ends and D or L forms follow the SMILES beside them. *: point of attachment. NMeF = CN[C@@H](Cc1ccccc1)C(=O)O; X4 = CCC(C)C(N)C1=NC(C(=O)*)CS1; dOrn = NCCC[C@@H](N)C(=O)O
# Key:
# [1] = biological target: T1, Protein deacetylase HDAC6 (Homo sapiens) (UniProt Q9UBN7); settings: at 10 µM
# T1 sequence (whole entry): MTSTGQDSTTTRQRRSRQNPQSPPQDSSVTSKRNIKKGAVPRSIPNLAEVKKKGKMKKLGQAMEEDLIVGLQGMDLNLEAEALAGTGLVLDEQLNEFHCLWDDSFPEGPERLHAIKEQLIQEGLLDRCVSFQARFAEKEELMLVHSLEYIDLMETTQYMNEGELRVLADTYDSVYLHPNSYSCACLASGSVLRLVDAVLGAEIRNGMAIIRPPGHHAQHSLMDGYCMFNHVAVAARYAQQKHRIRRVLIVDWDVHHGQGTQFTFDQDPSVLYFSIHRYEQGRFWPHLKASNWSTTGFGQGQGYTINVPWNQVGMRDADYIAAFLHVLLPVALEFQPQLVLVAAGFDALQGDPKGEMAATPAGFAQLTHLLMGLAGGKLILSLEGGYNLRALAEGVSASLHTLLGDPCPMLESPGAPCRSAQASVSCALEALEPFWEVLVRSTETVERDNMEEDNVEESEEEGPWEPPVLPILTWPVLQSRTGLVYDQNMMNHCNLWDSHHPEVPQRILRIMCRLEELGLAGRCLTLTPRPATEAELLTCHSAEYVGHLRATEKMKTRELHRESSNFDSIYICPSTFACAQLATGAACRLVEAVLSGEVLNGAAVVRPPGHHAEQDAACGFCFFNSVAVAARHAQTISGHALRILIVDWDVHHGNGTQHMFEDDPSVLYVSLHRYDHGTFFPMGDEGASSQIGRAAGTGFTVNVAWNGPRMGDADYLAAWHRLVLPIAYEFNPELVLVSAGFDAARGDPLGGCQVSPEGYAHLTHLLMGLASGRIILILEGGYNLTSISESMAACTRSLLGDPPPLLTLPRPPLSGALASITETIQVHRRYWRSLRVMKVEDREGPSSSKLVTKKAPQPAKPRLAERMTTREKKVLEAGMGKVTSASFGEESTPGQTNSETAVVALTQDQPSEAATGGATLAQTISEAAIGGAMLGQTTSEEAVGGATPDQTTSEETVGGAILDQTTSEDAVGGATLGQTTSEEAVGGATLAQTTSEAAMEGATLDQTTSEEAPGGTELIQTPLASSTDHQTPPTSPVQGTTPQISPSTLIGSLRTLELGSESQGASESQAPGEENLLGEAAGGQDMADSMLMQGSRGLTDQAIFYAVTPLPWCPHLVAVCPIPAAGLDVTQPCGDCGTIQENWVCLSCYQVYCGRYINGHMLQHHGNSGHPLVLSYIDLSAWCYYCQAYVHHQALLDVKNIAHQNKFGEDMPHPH
# [2] = biological target: Protein deacetylase HDAC6 (Homo sapiens) (UniProt Q9UBN7); settings: at 10 µM; remark: listed apart in the source
Molecule,inhibition [1],inhibition [2]
CN(C)c1ccc(C(=O)NCCCCCCC(=O)NO)cc1,97.6%,–
COc1cc(N2CCOCC2)ccc1Nc1ncc(Cl)c(Nc2ccccc2NS(C)(=O)=O)n1,-0.93%,–
COCc1nnc(N2CC(Oc3ccc(F)cc3Cl)C2)n1-c1ccc(OC)nc1,-0.3%,–
Cc1c(Cl)cccc1S(=O)(=O)Nc1nc(CC(=O)N2CCN(C)CC2)cs1,4.81%,–
COc1ccc(Nc2ccn(-c3ccccc3)n2)cc1,66.8%,–
CC(C)OC(=O)Nc1cccc(Cl)c1,-4.5%,–
C=C1C(=O)O[C@@H]2[C@H]3C(C)=CC[C@@]34O[C@@]4(C)CC[C@@H]12,4.41%,–
O=C1NC(=S)NC(=O)C1C(=O)Nc1ccccc1,95%,–
O=C(Oc1ccccc1)c1ccccc1O,59.6%,–
CN1CCN(Cc2ccc(Nc3ncc(Cl)c(Nc4ccccc4S(=O)(=O)N(C)C)n3)cc2)CC1,-1.57%,–
"COLISTIN SULFATE, CHEMBL6067482",–,-5.33% and -3.72%
CCCCC/C=C\C/C=C\CCCCCCCC(=O)NCCCC(=O)O,3.98%,–
O=C(/C=C/c1ccc2ccc(C(F)(F)F)cc2n1)c1ccncc1,-2.03%,–
C[C@H]1O[C@@H](O[C@H]2CC[C@@]3(C)[C@H](CC[C@@H]4[C@@H]3C[C@@H](O)[C@]3(C)[C@@H](C5=CC(=O)OC5)CC[C@]43O)C2)C[C@H](O)[C@@H]1O[C@H]1C[C@H](O)[C@H](O[C@H]2C[C@H](O)[C@H](O[C@@H]3O[C@H](CO)[C@@H](O)[C@H](O)[C@H]3O)[C@@H](C)O2)[C@@H](C)O1,-2.28%,–
CN[C@@H](CCCNC(=N)N)C(=O)O,-8.08%,–
O=C(NCc1ccc(OC(F)(F)F)cc1)C1c2ccccc2C(=O)N1C1CCOCC1 (centres undefined),1.11%,–
O=C(O)c1ccc2c(c1)C(=O)N(c1cccc(Oc3ccc([N+](=O)[O-])cc3)c1)C2=O,23.5%,–
CCCCCCCCC(=O)NCc1ccc(O)c(OC)c1,58.8%,–
Oc1ccc(-c2nc3cc(O)cc(Br)c3o2)cc1,54.3%,–
CC(NC(=O)[C@@H](N)Cc1ccc(O)cc1)C(=O)NCC(=O)N(C)[C@@H](Cc1ccccc1)C(=O)N[C@H](CO)CC[S+](C)[O-] (stereo in doubt),2.35%,–

Molecule,inhibition [1],inhibition [2]
Cc1[nH]c(/C=C2\C(=O)Nc3cc(-c4ccccc4)ccc32)c(C)c1CCC(=O)O,96.4%,–
O=c1c2ccccc2[se]n1-c1ccccc1,52.4%,–
CCOCc1cc(OC)c(-c2ccc(C[C@H](NC(=O)c3c(F)cccc3F)C(=O)O)cc2)c(OC)c1,-3.54%,–
C=CC(C)(O)CC[C@@H]1[C@@]2(C)CCCC(C)(C)C2CC[C@@]1(C)O (some centres undefined),-4.8%,–
Nc1ncnc2c1c(-c1ccc(Oc3ccccc3)cc1)nn2C1CCCC1,-1.59%,–
NC(=O)c1ccc(F)c2c1C[C@@H](N(C1CCC1)C1CCC1)CO2,-7.93%,–
CN(C)CCCSc1ccccc1NC(=O)/C=C/c1ccccc1,92.4%,–
CSCC[C@H](NC(=O)[C@H](CC(C)C)NC(=O)[C@@H](Cc1c[nH]c2ccccc12)NC(=O)[C@H](Cc1ccccc1)N(C)C(=O)[C@@H](Cc1c[nH]c2ccccc12)NC(=O)[C@@H](N)CCCNC(=N)N)C(N)=O (H-R[dW][NMeF][dW]LM-NH2),-6.35%,–
O=C(N[C@H](Cc1ccccc1)C(=O)O)c1sc2cc(F)ccc2c1Cl,-0.15%,–
CCS(=O)(=O)N(C)[C@H]1c2cc(C#N)ccc2OC(C)(C)[C@@H]1O,-5.99%,–
COc1cc(-c2ccc(/N=N/c3ccc4c(S(=O)(=O)O)cc(S(=O)(=O)O)c(N)c4c3O)c(OC)c2)ccc1/N=N/c1ccc2c(S(=O)(=O)O)cc(S(=O)(=O)O)c(N)c2c1O,50.8%,–
CC(C)c1ccc(C(=O)c2cccs2)c(SCCCCCCCCN(C)C)n1,3.78%,–
CCC(CC)O[C@@H]1C=C(C(=O)O)C[C@H](N)[C@H]1NC(C)=O,0.57%,–
CC/C(=C(/CC)c1ccc(OP(=O)(O)O)cc1)c1ccc(OP(=O)(O)O)cc1,-0.19%,–
CCC(C)C(N)C1=NC(C(=O)N[C@@H](CC(C)C)C(=O)N[C@H](CCC(=O)O)C(=O)N[C@H](C(=O)N[C@H]2CCCCNC(=O)[C@H](CC(N)=O)NC(=O)[C@@H](CC(=O)O)NC(=O)[C@@H](Cc3cnc[nH]3)NC(=O)[C@@H](Cc3ccccc3)NC(=O)[C@@H]([C@H](C)CC)NC(=O)[C@@H](CCCN)NC2=O)[C@@H](C)CC)CS1 (some centres undefined) (X4-L[dE]IK[dOrn][dI][dF][dH][dD]N; lactam 4-C),25.1%,–
C[C@H]1N=C(N(C)C)N=C(N)N1,-1.55%,–
CNc1nc(C)nc(N[C@H]2CCC[C@@H](C(=O)NCc3ccc(C#N)cc3C(F)(F)F)C2)n1,-6.75%,–
CNC(=O)N(C)N=O,-4.29%,–
"GADOBUTROL, CHEMBL2218860",–,27.5%
CCC[S+]([O-])c1ccc2[nH]c(NC(=O)OC)nc2c1 (centres undefined),68.9%,–

Molecule,inhibition [1],inhibition [2]
C=CC(=O)N1CCC[C@@H](n2c(=O)n(-c3ccc(Oc4ccccc4)cc3)c3c(N)ncnc32)C1,6.07%,–
COCCOc1cnc2ccn([C@H](C)c3nnc4c(F)cc(-c5cnn(C)c5)cn34)c(=O)c2c1,-3.49%,–
O=C(O)c1ccccc1NCCc1ccccc1,7.74%,–
O=c1c2c[nH]c3ccccc3c-2nn1-c1ccc(Cl)cc1,37.8%,–
COc1ccc(S(=O)(=O)N2CCCN(S(=O)(=O)c3ccc(OC)c(OC)c3)CC2)cc1OC,-6.17%,–
CN1[C@H]2C[C@H](OC(=O)[C@H](CO)c3ccccc3)C[C@@H]1[C@@H](O)C2 (racemic),0.83%,–
NC[C@@H]1O[C@H](O[C@H]2[C@@H](O)[C@H](O[C@@H]3[C@@H](O)[C@H](N)C[C@H](N)[C@H]3O[C@H]3O[C@H](CO)[C@@H](O)[C@H](O)[C@H]3N)O[C@@H]2CO)[C@H](N)[C@@H](O)[C@@H]1O,80.2%,–
CN1C(=O)N(c2cc(Cl)cc(Cl)c2)C(=O)[C@@]1(C)Cc1ccc(Br)cc1,-0.75%,–
O=C(OCC(COC(=O)c1cccnc1)(COC(=O)c1cccnc1)COC(=O)c1cccnc1)c1cccnc1,-1.03%,–
COc1cc(O)c(C(=O)c2ccccc2)cc1S(=O)(=O)O,2.56%,–
O=C(O)CC1CC(c2ccccc2)=NO1 (centres undefined),-4.54%,–
CCC(=O)NO,44.5%,–
COc1cc(OCc2cccc(-c3ccccc3)c2C)cc(OC)c1CN1CCCC[C@H]1C(=O)O,51.3%,–
CC[C@H](NC(=O)c1c(O)c(-c2ccccc2)nc2ccccc12)c1ccccc1,2.06%,–
C=C1/C(=C\C=C2/CCC[C@]3(C)[C@@H]([C@H](C)CCCC(O)(C(F)(F)F)C(F)(F)F)CC[C@@H]23)C[C@@H](O)C[C@@H]1O,4.32%,–
c1ccc(CN2CCC3(CCc4ccccc43)CC2)cc1,-2.02%,–
Cc1cc(O)cc2c1O[C@@](C)(CCC[C@@H](C)CCC[C@@H](C)CCCC(C)C)CC2,-3.19%,–
CC(C)Oc1ccc(-c2nn([C@@H](C)c3oc4ccc(F)cc4c(=O)c3-c3cccc(F)c3)c3ncnc(N)c23)cc1F,2.17%,–
CCO[C@@H](Cc1ccc(OCCn2c(C)ccc2-c2ccc(SC)cc2)cc1)C(=O)O,46.3%,–
